Test results as given in PubChem BioAssay (NCI).
Compounds without any hit were thinned out: in the full panel of roughly 83,000, 20% have a hit.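 96-well plates, one dose, 48 hours. Percent growth reported; active if below 10.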 The source made the active and inactive calls.

The compounds below were run on NCI-H460 lung (assay: NCI-60 one-dose screen, 48 h (100 = growth as untreated, 0 = no growth, -100 = all killed)). Details: 10 µM unless noted.

Q: For CSc1nc(N)c2c(n1)NC(c1ccccc1)C1CCc3ccccc3C1=N2 (configuration not stated), which growth is on record?
A: 57.3% (inactive)

Q: COc1cc2cc(Oc3ccc(NC(=O)Nc4ccc(F)c(C(F)(F)F)c4)cc3)c(C)nc2cc1OCCN1CCCCC1 was tested. Which growth did it give?
A: -69.2% (active)

Q: Which growth does the source give for O=C(Nc1ncc(Cc2ccccc2)s1)c1cc(-c2ccccc2)nc2ccccc12 here?
A: 101% (inactive)

Q: With CN1CCN(Cc2ccc(NC(=O)c3cncc(C#Cc4cnc(N)c5ncccc45)c3)cc2Cl)CC1 as the compound, how does the growth read?
A: 3.07% (active)

Q: COc1c(O[C@@H]2OC(CO)[C@H](O)[C@H](O)C2O)cc2oc3cc(O)c(CC=C(C)C)c(O)c3c(=O)c2c1CC=C(C)C (some centres not stated) was tested. Which growth did it give?
A: 101% (inactive)

Q: With COc1cccc(-c2cc(-c3ccc(Nc4nc(Nc5ccc(Cl)cc5)nc(Nc5ccc(Cl)cc5)n4)cc3)nc(N)c2C#N)c1 as the compound, how does the growth read?
A: 69% (inactive)

Q: How did the growth turn out when O=C(NCCN1CCOCC1)c1cncnc1Nc1ccc2c(ccn2Cc2ccccn2)c1 was run?
A: 103% (inactive)

These compounds were tested on HOP-92 NSCLC in the same assay as above. Details: 10 µM unless noted.

Q: With Clc1nc(N2CCC[N+]3(CC2)CC[N+]2(CCCNCC2)CC3)nc(N2CCC[N+]3(CC2)CC[N+]2(CCCNCC2)CC3)n1 (configuration not stated) as the compound, how does the growth read?
A: 131% (inactive)

Q: For O=C(Nc1ccccc1CNc1nc(Nc2ccc(OCCN3CCCC3)cc2)ncc1Cl)NC1CCCCC1, which growth is on record?
A: 65.5% (inactive)

Q: For Cc1nc2c(c(-c3ccccc3)n1)Cc1c(ccc3ccccc13)O2, which growth is on record?
A: 81.9% (inactive)

Q: How did the growth turn out when COC(CCP(=O)(c1ccccc1)c1ccccc1)(C(=O)c1ccccc1)c1ccccc1 (configuration not stated) was run?
A: -8.84% (active)

Q: Which growth does the source give for Nc1ncc(-c2ccc3ncnc(N4CCc5cc(F)c(Cl)cc54)c3c2)cc1C=O here?
A: -22.8% (active)

Q: How did the growth turn out when CC(C)(C)n1cc(-c2ccnc(NCCNS(=O)(=O)c3ccc(C(F)(F)F)cc3)c2)c(-c2ccccc2)n1 was run?
A: 3.62% (active)

Q: For Clc1ccc(C2=Nn3c(nnc3-c3cc(Cl)cc(Cl)c3Cl)SC2)cc1, which growth is on record?
A: 55.6% (inactive)

Q: How did the growth turn out when O=C(NC1CCCCCC1)c1ccc2c(=O)n3c(nc2c1)CCCCC3 was run?
A: 84.6% (inactive)

Q: With C=C1C(=O)O[C@H]2[C@H]1CC/C(CNC(=O)/C=C/c1cc(OC)c(OC)c(OC)c1)=C\CC[C@@]1(C)O[C@@H]21 as the compound, how does the growth read?
A: -36% (active)

Q: Cc1c(CC(=O)Nc2ccccc2)nnn1-c1ccccc1 was tested. Which growth did it give?
A: 108% (inactive)

Q: CCn1c2ccccc2c2cc(C(O)c3cccc4ncccc34)ccc21 (configuration not stated) was tested. Which growth did it give?
A: 29.3% (inactive)

Q: With CSc1nc(CC(C)C)c(C#N)c(=O)n1C as the compound, how does the growth read?
A: 8.54% (active)

Q: For Oc1c(Cl)cc(Cl)c2ccc(CN3CCNCC3)nc12, which growth is on record?
A: 54.1% (inactive)

Q: CO[C@H]1CC(c2ccc[nH]2)=N[C@]12O[C@@H](C)C[C@@H]1CCCCCCCc3ccc([nH]3)[C@H]12 was tested. Which growth did it give?
A: 10.3% (inactive)

Q: Which growth does the source give for Nc1c(C(=O)c2ccc(Cl)cc2)sc(Nc2ccccc2)c1-c1nc2ccccc2s1 here?
A: -18.7% (active)

Q: For Cn1nc(-c2ccc(Cl)cc2)nc2c(=O)n(C)c(=O)nc1-2, which growth is on record?
A: -28.9% (active)

Q: For Cc1ccc(C2=Nc3c(N)nc(N)nc3NC(c3cccc(Nc4ccnc5cc(C(F)(F)F)ccc45)c3)C2)cc1 (configuration not stated), which growth is on record?
A: 28.3% (inactive)

Q: For COC(=O)[C@H](C)NC(=O)c1ccc(NC(=O)c2[nH]c(C)c(Cl)c2Cl)c(OCCN)c1, which growth is on record?
A: 101% (inactive)

Q: With CC(C)=CC(=O)C1C(=O)c2ccccc2C1=O as the compound, how does the growth read?
A: 88.5% (inactive)

Q: How did the growth turn out when C=CCn1c(SCC(=O)Nc2ccc(C(=O)/C=C/c3ccc(Cl)cc3)cc2)nnc1-c1ccc(Cl)c(Cl)c1 was run?
A: 70.2% (inactive)

Q: Which growth does the source give for CC(C)n1cc(C2=C(c3cccc4ccccc34)C(=O)NC2=O)c2cc(Br)ccc21 here?
A: 158% (inactive)

Q: CC1(C)C2=C(C(=O)N1Cc1ccccc1)C(c1ccco1)N(C(=O)C1CCC1)CCN2 (configuration not stated) was tested. Which growth did it give?
A: 115% (inactive)

Q: How did the growth turn out when COc1cc(OC)cc(C(=O)Nc2cnc(Nc3ccc(N4CCOCC4)nc3)nc2Oc2ccc(C(F)(F)F)cc2)c1 was run?
A: 86.7% (inactive)

Q: With C=C(c1ccc(C(=O)O)c(F)c1)c1cc2c(cc1C)C(C)(C)C=CC2(C)C as the compound, how does the growth read?
A: 62.4% (inactive)

Q: For O=C1c2c(c3c4cc(F)ccc4oc3c3[nH]c4ccccc4c23)C(=O)N1O, which growth is on record?
A: 48.8% (inactive)

Q: Which growth does the source give for CCCN1C(=O)N(CCC)C2C1NC(=S)N2/N=C/C=C/c1ccccc1OC (configuration not stated) here?
A: 77.4% (inactive)

Q: O=C(Nc1ccccc1)Nc1ccccc1CNc1nc(Nc2ccc(OCCN3CCCC3)cc2)ncc1Cl was tested. Which growth did it give?
A: 65.1% (inactive)

Q: Which growth does the source give for O=C1NC(=O)C(=Cc2cc(-c3ccc(Cl)cc3)n(-c3ccccc3)n2)C(=O)N1 here?
A: 94.4% (inactive)

Q: Which growth does the source give for COc1ccc(-c2nc3cc(C(=O)NC4CCCCC4)ccc3n2C2CCCCC2)cc1 here?
A: 121% (inactive)

Q: For O=c1ccc2c(ccc3ncccc32)o1, which growth is on record?
A: 112% (inactive)

Q: With CC/C(=C(/c1ccc(Cl)cc1)c1ccc(OCCN(CC)CC)cc1)c1ccc(OC)cc1 as the compound, how does the growth read?
A: 51.7% (inactive)

Q: With COc1ccc(N2C(=O)/C(=C/C(Cl)=C/c3ccc([N+](=O)[O-])cc3)SC2=S)cc1 as the compound, how does the growth read?
A: -33.8% (active)

Q: How did the growth turn out when CCOC(=O)CC1CSC(N/N=C(/C)c2cccc(C(F)(F)F)c2)=N1 (configuration not stated) was run?
A: 100% (inactive)

Q: For CSc1nc(N)c2c(n1)NC(c1ccccc1)C1CCc3ccccc3C1=N2 (configuration not stated), which growth is on record?
A: 51.2% (inactive)

Q: For COc1cc2cc(Oc3ccc(NC(=O)Nc4ccc(F)c(C(F)(F)F)c4)cc3)c(C)nc2cc1OCCN1CCCCC1, which growth is on record?
A: 33.5% (inactive)

Q: For O=C(Nc1ncc(Cc2ccccc2)s1)c1cc(-c2ccccc2)nc2ccccc12, which growth is on record?
A: 84.1% (inactive)

Q: CN1CCN(Cc2ccc(NC(=O)c3cncc(C#Cc4cnc(N)c5ncccc45)c3)cc2Cl)CC1 was tested. Which growth did it give?
A: 75.6% (inactive)

Q: With COc1c(O[C@@H]2OC(CO)[C@H](O)[C@H](O)C2O)cc2oc3cc(O)c(CC=C(C)C)c(O)c3c(=O)c2c1CC=C(C)C (some centres not stated) as the compound, how does the growth read?
A: 81.1% (inactive)

Q: How did the growth turn out when COc1cccc(-c2cc(-c3ccc(Nc4nc(Nc5ccc(Cl)cc5)nc(Nc5ccc(Cl)cc5)n4)cc3)nc(N)c2C#N)c1 was run?
A: -85.7% (active)

Q: For O=C(NCCN1CCOCC1)c1cncnc1Nc1ccc2c(ccn2Cc2ccccn2)c1, which growth is on record?
A: 93.8% (inactive)
